Bcl-xL primary: inhibitors of human Bcl-xL, primary screen, biochemical, fluorescence polarization, HTS | Bcl-2-like protein 1 (Homo sapiens), Q07817 | GST-Bcl-xL / FITC-Bim BH3 peptide fluorescence polarization | inhibition, % at 10.9 µM | 320,000 tested, 0.7% active;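 active means inhibition above the mean of all tested compounds plus 3 SD, cutoff set per campaign, cut at about 30% in these data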;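 further: 0% = DMSO wells and 100% = unlabeled Bim-BH3 peptide competitor; inhibitors lower millipolarization by displacing the labeled peptide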
MCL1-BIM inh: inhibitors of MCL1 binding to BIM-BH3, primary screen, biochemical, fluorescence polarization | Induced myeloid leukemia cell differentiation protein Mcl-1 (Homo sapiens), Q07820 | GST-MCL1 / FITC-Bim-BH3 fluorescence polarization | inhibition, % at 10.9 µM | 320,000 tested, 0.68% active | AID 2057, 2009;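 active means inhibition above the mean inhibition of all tested compounds plus 3 SD, set per campaign, cut at about 40% in these data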;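 further: 0% = DMSO wells and 100% = unlabeled Bim-BH3 peptide control; higher means more loss of mP so more displacement of Bim peptide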
Target sequence (Q07820 whole entry, looked up): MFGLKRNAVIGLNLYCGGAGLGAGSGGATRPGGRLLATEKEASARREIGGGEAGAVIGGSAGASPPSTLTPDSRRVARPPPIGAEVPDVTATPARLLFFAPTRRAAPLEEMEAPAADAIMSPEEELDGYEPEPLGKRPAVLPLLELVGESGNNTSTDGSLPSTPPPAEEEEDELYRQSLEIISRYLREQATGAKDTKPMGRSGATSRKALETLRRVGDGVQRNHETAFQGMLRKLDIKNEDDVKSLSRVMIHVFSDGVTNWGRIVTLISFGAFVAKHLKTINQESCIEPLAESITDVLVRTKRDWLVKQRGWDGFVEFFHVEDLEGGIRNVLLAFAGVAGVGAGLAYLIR
GLD-1 RNA inh: GLD-1/TGE RNA complex disruptors, primary screen, biochemical, fluorescence polarization | Female germline-specific tumor suppressor gld-1 (Caenorhabditis elegans), Q17339 | purified GLD-1 + fluorescein TGE RNA | inhibition, % at 5.96 µM | 320,000 tested, 0.44% active | AID 2280, 2010;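 active means percent inhibition above a per-plate cutoff, the plate mean of test compounds plus 3 SD, cut at about 30% in these data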;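 further: 0% = DMSO wells with GLD-1 and probe and 100% = wells lacking GLD-1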
EBV gp42 block: Epstein-Barr virus gp42 inhibitors, primary screen, biochemical, uHTS, fluorescence polarization; AID 1085, 2008; inhibition, % (tested at 21.74 µM); Fluorescence polarization binding assay, mP read-out; Glycoprotein 42 (Epstein-Barr virus (strain AG876)), Q1HVG2; 220,000 tested, 0.42% active; in the data active means inhibition above about 50%
Target sequence (Q1HVG2 whole entry, looked up): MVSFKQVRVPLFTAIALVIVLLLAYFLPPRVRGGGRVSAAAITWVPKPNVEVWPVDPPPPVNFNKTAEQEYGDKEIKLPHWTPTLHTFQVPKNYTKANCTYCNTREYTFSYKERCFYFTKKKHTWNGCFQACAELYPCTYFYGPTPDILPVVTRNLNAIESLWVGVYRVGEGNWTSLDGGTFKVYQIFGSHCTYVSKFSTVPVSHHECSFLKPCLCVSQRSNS
MEX-5 binding: MEX-5 zinc finger RNA-binding disruptors – biochemical, C. elegans, fluorescence polarization, MLPCN library, primary screen; Zinc finger protein mex-5 (Caenorhabditis elegans), Q9XUB2; MEX-5/FITC-TCR2 RNA binding; stronger effect = lower value; activity score (negative = inhibition of binding), % at 10 µM; 300,000 tested, 0.38% active; AID 1832, 2009;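 active means inhibition past about -25% in most replicates, and total fluorescence under double the plate's negative control median, limit read from the data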;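 further: 0% = DMSO and -100% = 5 µM competing unlabeled TCR2 RNA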
Active calls of the source: *; . = not tested or not shown. Most compounds without a hit are left out; they make up all but 1.3% or so of the library.

SMILES	Bcl-xL primary	MCL1-BIM inh	GLD-1 RNA inh	EBV gp42 block	MEX-5 binding
CCC/C(C#Cc1cc(OC)cc(OC)c1)=C1/c2ccccc2C(=O)N1c1ccccc1	.	.	2	.	.
COc1ccc(NC(=O)CN2C(=O)/C(=C3\SC(=S)N(C4CCS(=O)(=O)C4)C3=O)c3ccccc32)cc1 (stereo unspecified)	12	13	-7	61*	1
O=c1ccc2[n+]([O-])c3ccc(O)cc3oc-2c1	.	.	.	110*	-81*
CCC(C)[C@@H](N)C(=O)N/N=C/c1cccc2nccnc12 (stereo partly specified)	9	16	5	-4	-41*
O=C(Nc1ccc(Cl)cc1)Nc1cccc2nsnc12	48*	5	4	0	-5
CCCCNC(=O)c1ccc(S(=O)(=O)c2ccc(Cl)cc2)c(NC(C)=O)c1	4	-1	4	2	1
C/C(=N\N1CCN(C2c3ccccc3-c3ccccc32)CC1)c1ccncc1	4	-3	-2	117*	-1
O=C(CSc1ccccc1)N1CCN(c2ccc(F)cc2)CC1	2	5	9	.	2
COc1ccc(/C=C2\SC(=O)N(CC(=O)NNC(=O)c3ccccc3O)C2=O)cc1	6	9	-5	58*	0
COc1ccc(C(C(=O)NC2CCCC2)N(CCCO)C(=O)c2snc(C(N)=O)c2N)cc1 (stereo unspecified)	5	12	-4	.	-1
Cc1ccc(NC(=S)N(Cc2cccs2)Cc2cc3cccc(C)c3[nH]c2=O)cc1	1	14	4	-9	-2
CN1CC=C2C(C#N)=C(N)C(C#N)(C#N)C(Cc3ccccc3)C2C1 (stereo unspecified)	118*	129*	69*	49	-69*
COc1cccc(OCCn2cc(C=O)c3ccccc32)c1	-2	-9	9	.	-27*
C=CCOc1ccc(C2C(C(=O)c3ccco3)=C(O)C(=O)N2c2nnc(C)s2)cc1 (stereo unspecified)	33*	27	21	43	-7
Cc1ccc(N2C(=O)c3cccc4c(N)ccc(c34)C2=O)c2cccnc12	30*	16	0	39	-10
CC1=NN(C(=O)c2ccc(Cn3nc(C)cc3C)o2)C(O)(C(F)(F)F)C1 (stereo unspecified)	-1	0	2	5	-1
Cc1ccc(-n2ncc3c2CC(C)(C)CC3NC(=O)CCN2CCCO2)cc1 (stereo unspecified)	-1	2	-2	.	0
Clc1ccc(CNCC2CCCO2)cc1 (stereo unspecified)	.	.	.	.	-1
CCc1ccc(/C=C2\Oc3cc(OS(C)(=O)=O)ccc3C2=O)cc1	-3	-2	2	-1	-1
Cc1ccccc1-n1c(=O)c(C#N)cc2c(=O)n3ccccc3nc21	17	18	12	3	-13
COc1ccc(-c2nc3n(c2C)Cc2ccccc2-3)cc1	46*	41*	4	5	-2
COc1ccc(CC(=O)OCC(=O)N2CCCc3ccccc32)cc1OC	0	4	-2	.	0
CC(C)(Oc1ccc(Cl)cc1)C(=O)NCC1CCCO1 (stereo unspecified)	2	2	-7	.	2
O=C(CCN1C(=O)COc2ccccc21)NCc1ccco1	10	6	3	53*	-2
Cc1cc(/C=C(/C#N)c2nc3ccccc3[nH]2)c(C)n1-c1cc(C(=O)O)cc(C(=O)O)c1	.	.	.	129*	-15
SMILES	Bcl-xL primary	MCL1-BIM inh	GLD-1 RNA inh	EBV gp42 block	MEX-5 binding
O=C(C[n+]1cc(Br)cc2ccccc21)c1ccccc1	49*	45*	-31	.	1
CCCNC(=O)c1ccc2c(=O)c(O)c(-c3cccc(Br)c3)[nH]c2c1	7	3	9	-11	-84*
CCCCC1=CC2=CC(=O)C(C)(OC(=O)c3cccs3)C(=O)C2=CO1 (stereo unspecified)	27	39	30	.	-12
O=C(CN1C(=O)S/C(=C\c2ccccc2)C1=O)NNC(=O)c1ccccc1O	5	10	3	2	-2
CCOc1ccc(NC(=O)c2ccc3c(c2)CCN3S(C)(=O)=O)cc1	6	1	5	.	0
Cc1ccc(S(=O)(=O)CCC(=O)OCC(=O)Nc2cc(S(=O)(=O)N3CCOCC3)ccc2C)cc1	-4	-2	1	.	-2
CC(=O)c1cc2c(O)c(O)ccc2o1	34*	24	10	-18	0
O=Cc1sc([O-])nc1-[n+]1ccc2ccccc2c1	47*	41*	22	13	-6
COC(=O)c1c(NC(=O)CC2Nc3ccccc3NC2=O)sc(C)c1C (stereo unspecified)	0	-4	-17	-8	-32*
Cc1cc(NC(=O)CN(C)CC(=O)Nc2ccc(Cl)cc2)no1	.	.	4	.	.
Cc1cc(C)n2nc(C(=O)OCC(=O)N(C)CC(=O)Nc3ccccc3Cl)nc2n1	-4	1	5	.	0
COc1ccc(/C=C/c2cc(C(F)(F)F)on2)cc1	3	-7	-2	-20	-2
C=CCn1c(C)cc(C)c(C#N)c1=O	6	0	7	-20	-1
COC(=O)CCCC1=CC2=CC(=O)C(C)(OC(=O)c3cnc4ccccc4n3)C(=O)C2=CO1 (stereo unspecified)	95*	114*	94*	.	-67*
COc1c(C(=O)Nc2ccc(Br)cn2)ccc2ccccc12	57*	0	5	.	3
O=C1CS/C(=N/N=C/c2cccs2)N1	-13	-19	-2	-34	-32*
Cc1ccc[n+](CC(=O)c2ccc(Br)cc2)c1	.	.	.	.	-1
COc1ccc2c3c(cccc13)OCC2=O	31*	30	16	-1	-3
CN(C(=O)c1ccnn1C)C1CCCN(Cc2ccccc2F)C1 (stereo unspecified)	.	.	.	.	-1
CC(=O)c1nn(-c2ccc(Cl)cc2)c(=O)[nH]c1=O	4	4	-4	.	1
CC(C)(CC(=O)O)CC(=O)N1CCCN(c2nccc(C(F)(F)F)n2)CC1	1	2	-3	.	1
Cn1cccc1CC(=O)N/N=C/c1cccc2ccccc12	46*	37	36*	5	1
O=c1[nH][nH]c2cc(=O)n(-c3ccc(Cl)cc3)nc12	20	23	2	6	-32*

High-throughput results from PubChem BioAssay.
